Measured values: publication PMC5540273 (PLoS ONE, 2017)

Assays:
Conditions in all cases: concentration: 1 μM, replicates: in singlicate; n = 1
[1] = system: T1, MEK5
T1 construct: gene MAP2K5

[2] = system: T2, MEK6
T2 construct: gene MAP2K6

[3] = system: MELK
[4] = system: MERTK
[5] = system: MET
[6] = system: T3, MINK
T3 construct: gene MINK1

[7] = system: MKK7
[8] = system: MKNK1
[9] = system: MKNK2
[10] = system: T4, MLCK
T4 construct: gene MYLK3
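Further: KINOMEscan kinase panel screen.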

Compound	%Inh [1]	%Inh [2]	%Inh [3]	%Inh [4]	%Inh [5]	%Inh [6]	%Inh [7]	%Inh [8]	%Inh [9]	%Inh [10]
O=C(Nc1cccc(-c2nn3ccccc3c2-c2ccnc(Nc3cccc(C(F)(F)F)c3)n2)c1)c1c(F)cccc1F [GSK292658]	80%	0%	0%	37%	0%	2%	0%	0%	1%	0%
COc1cc2c(cc1OCCN1CCNCC1)ncc1c3ccc(C#N)cc3[nH]c21	99.6%	0%	35%	0%	5%	86%	12%	100%	99%	97.5%
CCS(=O)(=O)c1ccc(OC)c(Nc2nccc(-c3c(-c4cccc(NC(=O)c5c(F)cccc5F)c4)nn4ncccc34)n2)c1 [GSK326180]	99.6%	0%	0%	9%	2%	0%	14%	3%	12%	0%
COc1cccc(C(=O)Nc2cccc(Oc3ccc4nc(NC(=O)C5CC5)cn4n3)c2)c1	98.2%	0%	35%	57%	20%	63%	0%	4%	0%	0%
Cl.Cl.NCC(NC(=O)c1cc(-c2ccccc2)c(-c2ccnc3[nH]ccc23)s1)c1ccccc1 (stereo not shown) [GSK1321561]	19%	6%	37%	44%	3%	90.7%	17%	20%	19%	40%
COc1cc(Nc2ncc3c(C)nc(-c4cc5ccccc5[nH]4)n3n2)cc(OC)c1OC [GW869516]	78%	0%	49%	56%	0%	1%	0%	0%	0%	36%
COc1cc(Nc2nccc(-c3c(-c4cccc(NC(=O)c5c(F)cccc5F)c4)nn4ccccc34)n2)cc(OC)c1OC [GSK323521]	79%	3%	3%	59%	58%	8%	32%	7%	22%	9%
COc1cc(Nc2nccc(N3CCC(NC(=O)c4cc5ccccc5s4)C3)n2)cc(OC)c1OC (stereo not shown) [GSK1379760]	88%	0%	15%	45%	31%	0%	38%	30%	21%	0%
CCCCc1nn2ncccc2c1-c1ccnc(Nc2ccc(N3CCN(C)CC3)cc2)n1 [GW684941]	98.9%	0%	0%	56%	8%	43%	0%	9%	64%	0%
O=C(Nc1n[nH]c2cc(-c3ccoc3)ccc12)C1CC1 [SB-738481]	45%	0%	0%	0%	0%	44%	0%	0%	15%	34%
